According to PubChem BioAssay (NCATS):
Records with an inconclusive call do not appear. The source made the active and inactive calls. Calls follow the shape of the dose curve; as a rule, active = well fitted curve in the direction sought with a large enough effect; inconclusive = small, poorly fitted or top-dose-only effect, or another doubt; inactive = no such curve, though single readings can be large; an effect the other way counts as inactive or inconclusive.

Assays:
[1] = biological target: Glutathione peroxidase 1 (Homo sapiens) (UniProt P07203); assay: Primary qHTS Assay for Inhibitors of Recombinant Selenoprotein Glutathione Peroxidase 1 (GPX1) (AID 1845191); also: nearly all actives have a fitted effect of over 65% in size; as to activity, negative = inhibition: % is scaled to controls: 0 for no effect and ±100 for the full control effect
Glutathione peroxidase 1 (Homo sapiens), sequence (P07203 whole entry, looked up): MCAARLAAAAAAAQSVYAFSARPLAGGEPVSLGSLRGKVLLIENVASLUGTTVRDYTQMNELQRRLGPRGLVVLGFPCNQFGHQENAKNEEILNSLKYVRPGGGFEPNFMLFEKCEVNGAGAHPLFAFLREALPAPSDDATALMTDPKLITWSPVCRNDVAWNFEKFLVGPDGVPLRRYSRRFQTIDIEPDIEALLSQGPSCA
Method in brief: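 GR-coupled assay: compounds preincubated 30 min at room temperature with GPX1, then reaction started with CHP; final 10 nM GPX1, 1 mM GSH, 0.5 mM CHP, 0.5 mM NADPH, 100 nM GR, 0.01% BSA, pH 7.5 Tris buffer. NADPH fluorescence (340/450 nm) read at 0 and 15 min.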

[2] = biological target: Phospholipid hydroperoxide glutathione peroxidase GPX4 (Homo sapiens) (UniProt P36969); assay: Primary qHTS Assay for Inhibitors of Recombinant Selenoprotein Glutathione Peroxidase 4 (GPX4) (AID 1845192); also: nearly all actives have a fitted effect of over 65% in size; as to activity change, negative = inhibition: series mostly up to about 50 µM; % is scaled to controls: 0 for no effect and ±100 for the full control effect
Phospholipid hydroperoxide glutathione peroxidase GPX4 (Homo sapiens), sequence (P36969 whole entry, looked up): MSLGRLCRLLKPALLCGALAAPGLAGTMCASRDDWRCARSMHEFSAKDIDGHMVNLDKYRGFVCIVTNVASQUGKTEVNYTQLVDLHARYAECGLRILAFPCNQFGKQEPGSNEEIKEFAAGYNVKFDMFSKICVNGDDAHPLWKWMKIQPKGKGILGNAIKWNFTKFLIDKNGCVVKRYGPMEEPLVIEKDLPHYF
Method in brief: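 GR-coupled assay: recombinant GPX4 preincubated 30 min with compound at room temperature; final 200 nM GPX4, 1 mM GSH, 0.5 mM cumene hydroperoxide, 0.5 mM NADPH, 100 nM GR, 0.01% BSA, pH 7.5 Tris. NADPH fluorescence (340/450 nm) read at 0 and 15 min.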

[3] = biological target: Luciferin 4-monooxygenase (Photinus pyralis) (UniProt P08659); assay: Primary firefly luciferase (FLuc) qHTS assay for identification of artifact compounds. (AID 1845220); also: nearly all actives have a fitted effect of over 60% in size;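 as to activity change, negative = inhibition: series mostly up to about 54 µM; plate controls were DMSO vehicle for no effect and no enzyme for full effect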
Method in brief: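 D-luciferin and ATP (10 uM each, final) in Tris acetate buffer pH 7.6 were incubated with compounds for 15 min at room temperature. The reaction was started with 10 nM Photinus pyralis luciferase and luminescence read after 5 min. Percent inhibition was fitted to a 4-parameter Hill equation.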

[4] = Primary fluorescence-based thiol-reactive (MSTI) qHTS assay for identification of artifact compounds. (AID 1845221); also: nearly all actives have a fitted effect of over 65% in size; also: potency is read from the fitted curve at half-maximal effect;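 as to activity change, negative = thiol reactive: series mostly up to about 54 µM; thiol-reactive compounds lower the probe fluorescence signal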
Method in brief: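 One-hour, room-temperature, dark incubation of compound with 4 uM MSTI in PBS (pH 7.4, 2% DMSO) precedes a fluorescence read at 525 nm excitation, 598 nm emission; Hill-equation fitting yields concentration-response values.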

[5] = tested on: Nanoluciferase (engineered Oplophorus gracilirostris luciferase); assay: Primary Nanoluciferase (NLuc) qHTS assay for identification of artifact compounds. (AID 1845222);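 also: series mostly up to about 54 µM; 0% = DMSO and -100% = no enzyme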
Method in brief: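 Diluted conditioned medium from NLuc-expressing S16 cells treated with compounds for 15 min at room temperature, then Nano-Glo substrate added; luminescence read after 5 min. Percent inhibition versus no-enzyme and DMSO controls fitted to 4-parameter Hill equation.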

Clc1ccc(CN[C@H]2CCN(c3ncc(Br)cn3)C2)c(Cl)c1
inactive: Potency [1] | Potency [2] | Potency [3] | Potency [4] | Potency [5]

CC1(C)CC2C(O)C3=C(CC(C)(O)C2C1)C(=O)OC3O (stereo not drawn)
inactive: Potency [1] | Potency [2] | Potency [3] | Potency [4] | Potency [5]

CCC/C=C/C(=O)O[C@H]1CC(C)(C)CC2[C@]13[C@H](O)O[C@@]21CCC2[C@@]4(C)CC[C@H](O[C@@H]5O[C@H](C(=O)O)[C@@H](O)[C@H](O[C@@H]6O[C@H](CO)[C@H](O)[C@H](O)[C@H]6O[C@@H]6O[C@@H](C)[C@H](O)[C@@H](O)[C@H]6O[C@@H]6OC[C@](O)(CO)[C@H]6O)[C@H]5O[C@@H]5O[C@H](CO)[C@H](O)[C@H](O)[C@H]5O)C(C)(C)C4CC[C@@]2(C)[C@]1(C)C[C@H]3OC(C)=O (stereo partly drawn)
inactive: outcome [1] inactive [at 9.52 µM] | activity change, negative = inhibition [2] -8.75% [at 9.73 µM] | outcome [3] inactive [at 11.6 µM] | activity change, negative = thiol reactive [4] 179% [at 11.5 µM] | activity, negative = inhibition [5] 4.57% [at 11.6 µM]

CC1=C(C)C(=O)OC(C(C)C2C(O)CC3C4C5OC5C5(O)CC(OC6OC(CO)C(O)C(O)C6O)CC(O)C5(C)C4CCC32C)C1 (stereo not drawn)
inactive: Potency [1] | Potency [2] | Potency [3] | Potency [4] | Potency [5]

CC(C)CC1(C(=O)OCc2ccc(O[C@@H]3O[C@H](CO)[C@@H](O)[C@H](O)[C@H]3O)cc2)CC(=O)OC(C(=O)O)CC(=O)OCC2OC(O1)C(OC(=O)/C=C/c1ccc(O)cc1)C(O)C2O (stereo partly drawn)
inactive: Potency [1] | Potency [2] | activity change, negative = inhibition [3] 3.35% [at 11.6 µM] | activity change, negative = thiol reactive [4] 14.7% [at 11.5 µM] | activity, negative = inhibition [5] -4.21% [at 11.6 µM]

C=C[C@H]1[C@H](O[C@@H]2O[C@H](CO)[C@@H](O)[C@H](O)[C@H]2O)OC=C2C(=O)OCC[C@]21O
active: Potency [4] 11.7 µM
inactive: Potency [1] | Potency [2] | Potency [3] | Potency [5]

CC(C(=O)O)C1CCC2(C)C3C(=O)C=C4C(CCC(=O)C4(C)C)C3(C)CCC12C (stereo not drawn)
inactive: Potency [1] | Potency [2] | Potency [3] | Potency [4] | Potency [5]

C=C1CC23CC1(O)CCC2C1=CC2OC(=O)C(C)(C2O)C1C3C(=O)O (stereo not drawn)
inactive: Potency [1] | Potency [2] | Potency [3] | Potency [4] | Potency [5]

CC1=CC2(O)/C=C/C(C)(O)CC(O)/C=C/C(=O)OC23C(=O)NC(CC(C)C)C3C1C (stereo not drawn)
inactive: Potency [1] | Potency [2] | Potency [3] | Potency [4] | Potency [5]

C[C@@H](Nc1cc(NS(=O)(=O)N2CCC2)nc(SCc2cccc(F)c2F)n1)[C@@H](O)CO
inactive: Potency [1] | Potency [2] | Potency [3] | Potency [4] | Potency [5]

COc1cc(CC(COC2OC(CO)C(O)C(O)C2O)c2cc(/C=C/CO)cc(OC)c2O)ccc1O (stereo not drawn)
inactive: Potency [1] | Potency [2] | Potency [3] | Potency [5]
active: Potency [4] 9.22 µM

C/C(=C\CCC(C)(O)c1ccc(C)cc1)C(=O)O (stereo not drawn)
inactive: Potency [1] | Potency [2] | Potency [3] | Potency [4] | Potency [5]

CC1(O)CCC2C(C(=O)O)=COC(OC3OC(CO)C(O)C(O)C3OC(=O)/C=C/c3ccc(O)cc3)C21 (stereo not drawn)
active: Potency [4] 3.27 µM
inactive: Potency [1] | Potency [2] | Potency [3] | Potency [5]

O=C(OCc1cccc(O)c1O[C@@H]1O[C@H](CO)[C@@H](O)[C@H](O)[C@H]1O)C1(O)C(=O)C2C=CC1C1C=CC(=O)C(O)(C(=O)OCc3cccc(O)c3O[C@@H]3O[C@H](CO)[C@@H](O)[C@H](O)[C@H]3O)C21 (stereo partly drawn)
inactive: Potency [1] | Potency [2] | outcome [3] inactive [at 11.6 µM] | activity change, negative = thiol reactive [4] 11.6% [at 11.5 µM] | activity, negative = inhibition [5] 1.93% [at 11.6 µM]

COC(=O)C1=COC(O[C@@H]2O[C@H](CO)[C@@H](O)[C@H](O)[C@H]2O)/C(=C\COC(=O)c2ccc(OC3OC(CO)C(O)C(O)C3O)c(OC)c2)C1CC(=O)OCCc1ccc(O)cc1 (stereo partly drawn)
inactive: Potency [1] | Potency [2] | outcome [3] inactive [at 11.6 µM] | activity change, negative = thiol reactive [4] 1.89% [at 11.5 µM] | activity, negative = inhibition [5] 4.63% [at 11.6 µM]

C[C@@H]1CC[C@H]2C(C)(C)[C@H](O)[C@H](O)C[C@]2(C)[C@@]12Cc1c(O)cc3c(c1O2)CNC3=O
inactive: Potency [1] | Potency [2] | Potency [3] | Potency [4] | Potency [5]

COc1cc2c(cc1O)C1(OC)Cc3ccc4c(c3C1N(C)CC2)OCO4 (stereo not drawn)
inactive: Potency [1] | Potency [2] | Potency [3] | Potency [5]

C[C@@H]1O[C@@H](O[C@H]2[C@H](O[C@H]3[C@H](O[C@H]4CC[C@@]5(C)C(CC[C@]6(C)C5CC=C5[C@@H]7CC(C)(C(=O)O)C[C@@H](O)[C@]7(C)CC[C@]56C)[C@@]4(C)CO)O[C@H](C(=O)O)[C@@H](O)[C@@H]3O)O[C@H](CO)[C@H](O)[C@@H]2O)[C@H](O)[C@H](O)[C@H]1O (stereo partly drawn)
inactive: Potency [1] | Potency [2] | activity change, negative = inhibition [3] 0.24% [at 11.6 µM] | activity, negative = inhibition [5] -2.21% [at 11.6 µM]
